# According to PubChem BioAssay:
# Where “and” joins values, the source holds several entries; their conditions need not be identical. Equal values may be shown once. Calls of active or inactive are those of the source.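 The calls were made as follows, unless noted: active = compounds whose cell count with miR-34 switched on is under 0.7 times the count with it off; inactive = the rest.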
# Experiments:
# [1] = EMT-state selective cytotoxicity in co-culture – imaging, PC-3E GFP, TEM4-18 mCherry, primary screen (AID 1345086;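 active = compounds killing one labelled cell type while sparing the other, by normalised counts and ratio limits, not self-fluorescent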;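 as to all read-outs here: cells exposed to compound for 72 h before imaging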;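 as to red/green cell ratio (normalised): normalised mesenchymal count divided by normalised epithelial count so high means epithelial killing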); settings: PC-3E GFP / TEM4-18 mCherry co-culture, imaging cell counts, at 1 µM; for red/green cell ratio (normalised): actives lie on both sides, counts scaled to control wells, 1 = unselective
# [2] = viability loss with induced miR-34 in A549 – imaging, A549 dox-inducible miR-34, nuclei and caspase counts, primary screen (AID 1347080); settings: A549 miR-34 inducible, Hoechst nuclei count, 48 h
# [3] = target: NAD(+) hydrolase SARM1 (Homo sapiens) (UniProt Q6SZW1); test: blocking NAD cleavage by SARM1 SAM-TIR – cell lysate, NAD-Glo luminescence (AID 1508614;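 active = compound whose remaining NAD level is above about 45 nM, limit read from the data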;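 also: higher remaining NAD means stronger inhibition of SARM1 NADase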); settings: SAM-TIR HEK293T lysate NADase, at 1 µM, stronger effect = higher value
# [4] = MELAS cybrid and Rieske KO viability enhancers – cell-based, MELAS cybrids, Rieske KO mouse fibroblasts, CellTiter-Glo, primary screen (AID 1508586;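 active = mean z-score across replicates of 1.96 or higher in either the MELAS or the Rieske mutant cell line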;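 also: z relative to plate mean and SD of compound and empty wells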); settings: low glucose
# [5] = galactose survival enhancers in mitochondrial complex I cybrids – cell-based, galactose medium, ATP luminescence, primary screen (AID 1645843;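 active = z-score of at least 1.8 in each of two replicates, scored against plate mean and spread of sample wells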;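 also: positive z means more ATP and so rescue of galactose-driven cybrid death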); settings: complex I mutant cybrid cells, 72 h, stronger effect = higher value
# [6] = P. berghei load reduction in hepatocytes – cell-based, HepG2, luciferase luminescence, HepG2 viability, primary screen (AID 624349; in the data active = parasite load remaining mostly below about 12%, no sharp cut-off; inactive = mostly above about 10%;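 also: 100% = mean of DMSO negative control wells on the same plate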); settings: P. berghei liver stage in HepG2, luciferase luminescence, concentration not given here; parasite load remaining: stronger effect = lower value; viability: measured here: HepG2 viability without parasites
# [7] = growth inhibition, single agent or in combination, cell-based, chromothripsis tumors, cisplatin or BGB combos (AID 1671449; in the data active = inhibition above about 80%;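 also: cells exposed for 96 hours; 0% = vehicle DMSO and 100% = killing by high DMSO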); settings: LFS_MB_P medulloblastoma cells
# [8] = growth inhibition, single agent and combos, cell-based, chromothripsis tumors, cisplatin or BGB combos (AID 1671450; in the data active = inhibition above about 80%;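 also: cells exposed to compound for four days; 0% = vehicle DMSO and 100% = cell killing by high DMSO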); settings: HDN33 neuroblastoma cells, stronger effect = higher value
# [9] = growth inhibition, single agents and combos, ICB984, cell-based, cisplatin or BGB combos, synergistic combos for chromothripsis tumors (AID 1671451; call rule not given here;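 also: cells exposed for 96 hours before readout; 0% = vehicle DMSO and 100% = killing by high DMSO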); settings: ICB984 medulloblastoma cells, drug combinations, stronger effect = higher value
# [10] = growth inhibition, single agents and combos, HTB85, cell-based, BGB or cisplatin IC20 combos, synergistic combos for chromothripsis tumors (AID 1671453; in the data active = inhibition above about 80%;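 also: cells exposed for 96 hours before readout; 0% = vehicle DMSO and 100% = high DMSO killing control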); settings: HTB85 osteosarcoma cells, drug combinations, stronger effect = higher value
# [11] = target: Mitogen-activated protein kinase 7 (Homo sapiens) (UniProt Q13164); test: Gal4-ERK5 driven luciferase induction – cell-based, HTS, primary screen (AID 1508626;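 active = luciferase signal above three times the same-plate solvent-only control wells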;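 also: luciferase driven by Gal4-ERK5 fusion binding five Gal4 sites before minimal TATA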); settings: HeLa Gal4-ERK5 transactivation, 18 h, at 5 µM, stronger effect = higher value
# [12] = compounds altering viability of human ES cells (AID 493140; call rule not given here;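 also: cells exposed to compounds for four days before counting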); settings: human embryonic stem cell survival screen; stronger effect = higher value
# [13] = measured here: epithelial PC-3E GFP cell survival
# [14] = measured here: mesenchymal TEM4-18 mCherry cell survival
# [15] = stronger effect = lower value, cell number ratio, induced over uninduced
# [16] = measured here: relative caspase fold change +Dox/-Dox
# [17] = measured here: total cells with miR-34 induction, stronger effect = lower value
# [18] = measured here: total cells without miR-34 induction
# [19] = MELAS cybrid survival, CellTiter-Glo 48 h, stronger effect = higher value
# [20] = Rieske KO mouse fibroblast survival, CellTiter-Glo 72 h
# NAD(+) hydrolase SARM1 (Homo sapiens), sequence (Q6SZW1 whole entry, looked up): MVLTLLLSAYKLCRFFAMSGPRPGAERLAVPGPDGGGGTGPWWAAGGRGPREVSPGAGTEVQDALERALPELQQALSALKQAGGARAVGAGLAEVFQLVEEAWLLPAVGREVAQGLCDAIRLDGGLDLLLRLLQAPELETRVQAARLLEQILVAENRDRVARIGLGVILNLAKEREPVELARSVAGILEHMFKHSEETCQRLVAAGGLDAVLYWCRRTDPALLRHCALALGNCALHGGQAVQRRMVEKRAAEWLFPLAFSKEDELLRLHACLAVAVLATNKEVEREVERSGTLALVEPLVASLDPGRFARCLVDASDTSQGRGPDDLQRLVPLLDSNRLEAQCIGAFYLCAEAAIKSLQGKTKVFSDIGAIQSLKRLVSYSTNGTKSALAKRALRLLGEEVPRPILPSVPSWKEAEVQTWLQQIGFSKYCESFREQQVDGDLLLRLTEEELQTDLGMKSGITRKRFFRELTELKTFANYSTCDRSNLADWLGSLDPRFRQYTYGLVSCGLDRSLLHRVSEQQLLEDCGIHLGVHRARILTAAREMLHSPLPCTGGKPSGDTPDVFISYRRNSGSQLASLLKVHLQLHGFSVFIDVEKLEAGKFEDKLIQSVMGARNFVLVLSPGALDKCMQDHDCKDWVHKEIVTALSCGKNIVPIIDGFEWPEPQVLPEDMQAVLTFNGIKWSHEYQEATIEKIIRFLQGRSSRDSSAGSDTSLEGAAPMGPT
# Mitogen-activated protein kinase 7 (Homo sapiens), sequence (Q13164 whole entry, looked up, the tested form may be a part): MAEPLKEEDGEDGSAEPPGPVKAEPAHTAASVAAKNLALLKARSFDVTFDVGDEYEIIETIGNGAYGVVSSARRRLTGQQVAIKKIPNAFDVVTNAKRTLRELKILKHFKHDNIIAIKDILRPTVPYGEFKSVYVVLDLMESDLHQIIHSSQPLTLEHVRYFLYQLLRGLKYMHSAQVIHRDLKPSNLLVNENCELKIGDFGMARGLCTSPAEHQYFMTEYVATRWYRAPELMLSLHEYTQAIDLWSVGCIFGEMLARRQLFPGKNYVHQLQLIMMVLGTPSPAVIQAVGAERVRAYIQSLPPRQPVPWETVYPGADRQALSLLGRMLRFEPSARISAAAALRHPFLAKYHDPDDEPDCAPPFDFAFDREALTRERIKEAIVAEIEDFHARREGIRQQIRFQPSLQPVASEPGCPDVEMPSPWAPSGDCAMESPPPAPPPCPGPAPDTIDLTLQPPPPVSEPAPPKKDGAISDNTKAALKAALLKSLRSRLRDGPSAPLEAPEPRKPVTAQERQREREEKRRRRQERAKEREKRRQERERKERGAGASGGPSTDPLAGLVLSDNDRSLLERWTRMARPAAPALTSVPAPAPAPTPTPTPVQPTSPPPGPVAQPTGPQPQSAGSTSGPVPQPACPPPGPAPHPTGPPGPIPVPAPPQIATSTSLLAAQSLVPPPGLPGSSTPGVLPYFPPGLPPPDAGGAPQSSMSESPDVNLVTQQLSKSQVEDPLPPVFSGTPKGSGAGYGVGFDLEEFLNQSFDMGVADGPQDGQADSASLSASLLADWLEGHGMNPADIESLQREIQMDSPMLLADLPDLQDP
structure (smiles),measurement,setting,value
CC(O)CC(C)(C)O (stereo not given),red/green cell ratio (normalised),[1],0.94 (inactive)
same,normalised cell number,[1]; [13],1
same,normalised cell number,[1]; [14],0.94
same,fold change,[2]; [15],0.91 (inactive)
same,fold change,[2]; [16],0.891
same,cell count,[2]; [17],8730
same,cell count,[2]; [18],9590
same,remaining NAD,[3],10 nM (inactive)
CCN(CC)CCOCCOC(=O)C(CC)(CC)c1ccccc1,red/green cell ratio (normalised),[1],1.07 (inactive)
same,normalised cell number,[1]; [13],0.85
same,normalised cell number,[1]; [14],0.9
same,fold change,[2]; [15],0.879 (inactive) and 0.86 (inactive)
same,fold change,[2]; [16],0.849 and 0.967
same,cell count,[2]; [17],7300 and 7460
same,cell count,[2]; [18],8310 and 8670
same,z-score,[4]; [19],-0.986 (inactive)
same,z-score,[4]; [20],-0.272
same,remaining NAD,[3],10 nM (inactive)
same,z-score,[5],-0.65 (inactive)
O=C1/C(=C/c2cccs2)CCC/C1=C\c1cccs1,red/green cell ratio (normalised),[1],1 (inactive)
same,normalised cell number,[1]; [13],0.96
same,normalised cell number,[1]; [14],0.97
same,fold change,[2]; [15],0.964 (inactive)
same,fold change,[2]; [16],1.06
same,cell count,[2]; [17],7510
same,cell count,[2]; [18],7800
same,remaining NAD,[3],10 nM (inactive)
O=C(Nc1ccccc1)c1ccccc1O,parasite load remaining,[6],67.6% (inactive)
same,viability,[6],101%
same,red/green cell ratio (normalised),[1],1 (inactive)
same,normalised cell number,[1]; [13],1.39
same,normalised cell number,[1]; [14],1.39
same,fold change,[2]; [15],0.912 (inactive) and 0.877 (inactive)
same,fold change,[2]; [16],0.72 and 3.66
same,cell count,[2]; [17],7720 and 10000
same,cell count,[2]; [18],8460 and 11400
same,z-score,[4]; [19],-0.183 (inactive)
same,z-score,[4]; [20],-0.206
same,remaining NAD,[3],10 nM (inactive)
same,inhibition,"[7]; at 0.5 µM, stronger effect = higher value",-6.1% (inactive)
same,inhibition,"[7]; measured here: combination with BGB IC20, at 0.005 µM",6.63%
same,inhibition,"[7]; measured here: combination with BGB IC40, at 0.005 µM",36%
same,inhibition,"[7]; measured here: combination with BGB IC40, at 0.05 µM",-10.8%
same,inhibition,"[7]; measured here: combination with cisplatin, at 0.5 µM, stronger effect = higher value",-0.1%
same,inhibition,"[7]; measured here: combination with cisplatin, at 5 µM, stronger effect = higher value",3.47%
same,inhibition,"[8]; BGB combo, at 5 µM",22.1%
same,inhibition,[8]; at 0.5 µM,6.53% (inactive)
same,inhibition,"[8]; cisplatin combo, at 5 µM",16.8%
same,inhibition,"[8]; measured here: with BGB IC20 combination, at 0.5 µM",4%
same,inhibition,"[8]; measured here: with cisplatin IC20 combination, at 0.5 µM",11.1%
same,inhibition,"[8]; single agent, at 5 µM",27.8%
same,inhibition,"[9]; BGB IC20 combo, at 0.005 µM",-13.9%
same,inhibition,"[9]; BGB IC40 combo, at 0.005 µM",-1.37%
same,inhibition,"[9]; BGB IC40 combo, at 0.05 µM",0.369%
same,inhibition,[9]; at 0.5 µM,-10.1% (inactive)
same,inhibition,"[9]; cisplatin combo, at 0.05 µM",0.369%
same,inhibition,"[9]; cisplatin combo, at 0.5 µM",-23.4%
same,inhibition,"[9]; cisplatin combo, at 5 µM",-15.5%
same,inhibition,"[9]; measured here: 5 uM single agent, at 5 µM",19.2%
same,inhibition,[10]; at 0.5 µM,1.9% (inactive)
same,inhibition,"[10]; measured here: with BGB IC20, at 0.5 µM",-7.23%
same,inhibition,"[10]; measured here: with BGB IC20, at 5 µM",16.9%
same,inhibition,"[10]; measured here: with cisplatin IC20, at 0.5 µM",3.88%
same,inhibition,"[10]; measured here: with cisplatin IC20, at 5 µM",16.9%
same,inhibition,"[10]; single agent, at 5 µM",20.7%
CC1(C)OC(=O)C(OCC2CC2)=C1c1ccc(S(C)(=O)=O)cc1,red/green cell ratio (normalised),[1],1.08 (inactive)
same,normalised cell number,[1]; [13],1.02
same,normalised cell number,[1]; [14],1.1
same,fold change,[2]; [15],0.945 (inactive)
same,fold change,[2]; [16],0.86
same,cell count,[2]; [17],8900
same,cell count,[2]; [18],9420
same,remaining NAD,[3],10 nM (inactive)
CC1=C(/C=C/C(C)=C/C=C/C(C)=C/C=C/C=C(C)/C=C/C=C(C)/C=C/C2=C(C)C(=O)CCC2(C)C)C(C)(C)CCC1=O,parasite load remaining,[6],32.7% (inactive)
same,viability,[6],102%
same,red/green cell ratio (normalised),[1],1.05 (inactive)
same,normalised cell number,[1]; [13],0.85
same,normalised cell number,[1]; [14],0.9
same,fold change,[2]; [15],0.905 (inactive)
same,fold change,[2]; [16],1.09
same,cell count,[2]; [17],10100
same,cell count,[2]; [18],11200
same,z-score,[4]; [19],0.499 (inactive)
same,z-score,[4]; [20],1.32
same,luciferase signal,[11],100 AU (inactive)
same,z-score,[5],0.415 (inactive)
CCC[C@@H]1C[C@@H](C(=O)N[C@@H](C2O[C@H](SC)[C@H](O)[C@@H](O)[C@H]2O)[C@H](C)Cl)N(C)C1 (stereo not given in full),survival,[12],18.7 (inactive)
same,parasite load remaining,[6],39.2% (inactive) and 98.8% (inactive) and 83.4% (inactive)
same,viability,[6],46.1% and 89% and 92.6%
same,red/green cell ratio (normalised),[1],1.26 (inactive)
same,normalised cell number,[1]; [13],1.17
same,normalised cell number,[1]; [14],1.47
same,fold change,[2]; [15],0.895 (inactive) and 0.881 (inactive)
same,fold change,[2]; [16],1.74 and 1.41
same,cell count,[2]; [17],9010 and 10700
same,cell count,[2]; [18],10100 and 12200
same,z-score,[4]; [19],0.619 (inactive)
same,z-score,[4]; [20],-0.624
CCCCCCCC/C=C\CCCCCCCC(=O)O,red/green cell ratio (normalised),[1],1.2 (inactive)
same,normalised cell number,[1]; [13],0.8
same,normalised cell number,[1]; [14],0.96
same,fold change,[2]; [15],0.965 (inactive) and 1.03 (inactive)
same,fold change,[2]; [16],0.674 and 0.77
same,cell count,[2]; [17],8820 and 6040
same,cell count,[2]; [18],9140 and 5860
same,remaining NAD,[3],10 nM (inactive)
CCCCCCCCCCCCCCCC(=O)OCC(O)[C@H]1OC(=O)C(O)=C1O (stereo not given in full),parasite load remaining,[6],30.5% (inactive)
same,viability,[6],230%
same,red/green cell ratio (normalised),[1],1.11 (inactive)
same,normalised cell number,[1]; [13],1.1
same,normalised cell number,[1]; [14],1.22
same,fold change,[2]; [15],1.02 (inactive) and 0.87 (inactive)
same,fold change,[2]; [16],0.52 and 0.622
same,cell count,[2]; [17],7640 and 11300
same,cell count,[2]; [18],7530 and 13000
same,z-score,[4]; [19],-0.179 (inactive)
same,z-score,[4]; [20],-0.164
CCCCC(CC)CCC(CC(C)C)OS(=O)(=O)O (stereo not given),red/green cell ratio (normalised),[1],0.93 (inactive)
same,normalised cell number,[1]; [13],1.15
same,normalised cell number,[1]; [14],1.07
same,fold change,[2]; [15],0.913 (inactive)
same,fold change,[2]; [16],0.896
same,cell count,[2]; [17],8490
same,cell count,[2]; [18],9300
same,remaining NAD,[3],10 nM (inactive)
CC(=O)Nc1ccc(OC(C)=O)cc1,red/green cell ratio (normalised),[1],0.87 (inactive)
same,normalised cell number,[1]; [13],1.25
same,normalised cell number,[1]; [14],1.09
same,fold change,[2]; [15],0.883 (inactive)
same,fold change,[2]; [16],1.21
same,cell count,[2]; [17],8510
same,cell count,[2]; [18],9640
same,remaining NAD,[3],10 nM (inactive)
Cc1c(O)c(=O)n(-c2ccccc2)n1C,survival,[12],23.9 (inactive)
same,parasite load remaining,[6],37.6% (inactive) and 51.4% (inactive)
same,viability,[6],95.8% and 94.4%
same,red/green cell ratio (normalised),[1],0.78 (inactive)
same,normalised cell number,[1]; [13],1.09
same,normalised cell number,[1]; [14],0.85
same,fold change,[2]; [15],0.946 (inactive)
same,fold change,[2]; [16],1.41
same,cell count,[2]; [17],8310
same,cell count,[2]; [18],8790
same,z-score,[4]; [19],0.46 (inactive)
same,z-score,[4]; [20],-0.0513
NC(N)=NCC1COC2(CCCCC2)O1 (stereo not given),survival,[12],5.58 (inactive)
same,parasite load remaining,[6],70.3% (inactive)
same,viability,[6],91.8%
same,red/green cell ratio (normalised),[1],1.08 (inactive)
same,normalised cell number,[1]; [13],1.11
same,normalised cell number,[1]; [14],1.2
same,fold change,[2]; [15],0.907 (inactive)
same,fold change,[2]; [16],1.21
same,cell count,[2]; [17],9550
same,cell count,[2]; [18],10500
same,z-score,[4]; [19],0.764 (inactive)
same,z-score,[4]; [20],0.202
same,remaining NAD,[3],10 nM (inactive)
CC(C)N1CCN(c2ccc(OC[C@H]3CO[C@](Cn4cncn4)(c4ccc(Cl)cc4Cl)O3)cc2)CC1,parasite load remaining,[6],37.3% (inactive)
same,viability,[6],97.4%
same,red/green cell ratio (normalised),[1],0.77 (inactive)
same,normalised cell number,[1]; [13],1.12
same,normalised cell number,[1]; [14],0.87
same,fold change,[2]; [15],0.864 (inactive)
same,fold change,[2]; [16],1.54
same,cell count,[2]; [17],9020
same,cell count,[2]; [18],10400
same,z-score,[4]; [19],-0.379 (inactive)
same,z-score,[4]; [20],0.124
same,remaining NAD,[3],10 nM (inactive)
Nc1ccn(C2CSC(CO)O2)c(=O)n1 (stereo not given),red/green cell ratio (normalised),[1],1 (inactive)
same,normalised cell number,[1]; [13],1.14
same,normalised cell number,[1]; [14],1.13
same,fold change,[2]; [15],0.986 (inactive) and 0.882 (inactive)
same,fold change,[2]; [16],1.5 and 0.897
same,cell count,[2]; [17],10000 and 7840
same,cell count,[2]; [18],10200 and 8880
same,z-score,[4]; [19],-0.261 (inactive)
same,z-score,[4]; [20],0.414
same,z-score,[5],1.16 (inactive)
